Source: PubChem BioAssay (NCI)
About 83,000 compounds went through this panel and 20% of them were active in at least one assay; those are over-represented in the sample as a whole.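 Plates (96-well) were seeded with cells, treated with compound at one concentration, and incubated for 48 hours before percent growth was determined.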 Values without a mark were called inactive. The source made the active and inactive calls. The calls were made as follows: active = growth percent below 10; inactive = the rest.

Tests used:
Assay in all cases: NCI-60 one-dose screen, 48 h (100 = growth as untreated, 0 = no growth, -100 = all killed)
Conditions in all cases: 10 µM unless noted
BT-549 breast = system: BT-549 breast
MDA-MB-435 melanoma = system: MDA-MB-435 melanoma
SW-620 colon = system: SW-620 colon
MCF7 breast = system: MCF7 breast
HCT-116 colon = system: HCT-116 colon
HCC-2998 colon = system: HCC-2998 colon
KM12 colon = system: KM12 colon

With `O=C(Nc1ccc(Cl)cc1)c1cc2c(cc1O)[nH]c1ccccc12` the growth (BT-549 breast) was 26.5%, the growth (MDA-MB-435 melanoma) was -25.6% (active) and the growth (SW-620 colon) was 19.1%. The growth (MCF7 breast) was 8.67% (active), the growth (HCT-116 colon) was 14.1% and the growth (HCC-2998 colon) was -21.5% (active). The growth (KM12 colon) was 37.5%.
With `COc1cccc(/C=C2\COc3ccc(O)c(O)c3C2=O)c1OC` the growth (BT-549 breast) was 35.3%, the growth (MDA-MB-435 melanoma) was 9.09% (active) and the growth (SW-620 colon) was 4.8% (active). The growth (MCF7 breast) was 16.7%, the growth (HCT-116 colon) was -48.4% (active) and the growth (HCC-2998 colon) was 78.6%. It also gave a growth (KM12 colon) of 12.9%.
With `O=C(Nc1ccc(Cl)cc1)Nc1ccc(Oc2nncc3ccccc23)cc1` the growth (BT-549 breast) was -10.3% (active), the growth (MDA-MB-435 melanoma) was -33.3% (active) and the growth (SW-620 colon) was -30.1% (active). The growth (MCF7 breast) was 14.3%, the growth (HCT-116 colon) was -56.9% (active) and the growth (HCC-2998 colon) was -42.2% (active). The growth (KM12 colon) was -32.3% (active).
Compound `OC(CCC(O)(c1ccccc1)c1ccccc1)(c1ccccc1)c1ccccc1` has a growth (BT-549 breast) of 121%, a growth (MDA-MB-435 melanoma) of 69.9% and a growth (SW-620 colon) of 69.6%. It also gave a growth (MCF7 breast) of 87.3%, a growth (HCT-116 colon) of 80.5% and a growth (HCC-2998 colon) of 83.4%. It also gave a growth (KM12 colon) of 75%.
For `Cc1nc2cc(NC(=O)CN3CCN(CCN4C(=O)c5cccc6cccc(c56)C4=O)CC3)ccc2s1`, the growth (BT-549 breast) was 70.1%, the growth (MDA-MB-435 melanoma) was 57.8% and the growth (SW-620 colon) was 31.4%. It also gave a growth (MCF7 breast) of 32.5%, a growth (HCT-116 colon) of 22.3% and a growth (HCC-2998 colon) of 59.4%. For the same compound, the growth (KM12 colon) was 51.6%.
In the case of `C=CCCCCCCCCC(=O)[O][Sn]([CH2]CCC)([CH2]CCC)[CH2]CCC`, the growth (BT-549 breast) was -99.2% (active), the growth (MDA-MB-435 melanoma) was -86% (active) and the growth (SW-620 colon) was -81.7% (active). For the same compound, the growth (MCF7 breast) was -66.4% (active), the growth (HCT-116 colon) was -95.8% (active) and the growth (HCC-2998 colon) was -97.9% (active). For the same compound, the growth (KM12 colon) was -92.6% (active).
Work on `NNC(=O)C1CC2c3ccccc3C1c1ccccc12` (stereo unspecified) yielded a growth (BT-549 breast) of 102%, a growth (MDA-MB-435 melanoma) of 106% and a growth (SW-620 colon) of 108%. It also gave a growth (MCF7 breast) of 101%, a growth (HCT-116 colon) of 108% and a growth (HCC-2998 colon) of 101%. It also gave a growth (KM12 colon) of 115%.
`COc1ccc(C2=NNC(c3cc(Cc4ccc(O)c(C5CC(c6ccc(OC)cc6)=NN5)c4)ccc3O)C2)cc1` (stereo unspecified) showed a growth (BT-549 breast) of 58.1%, a growth (MDA-MB-435 melanoma) of 12.1% and a growth (SW-620 colon) of 30.3%. It also gave a growth (MCF7 breast) of 26.1%, a growth (HCT-116 colon) of 28.3% and a growth (HCC-2998 colon) of 55.5%. For the same compound, the growth (KM12 colon) was 55.4%.
`O=C(CCc1nnc(SCc2ccccc2)s1)c1nc2ccccc2[nH]1` gave a growth (BT-549 breast) of 108%, a growth (MDA-MB-435 melanoma) of 102% and a growth (SW-620 colon) of 107%. For the same compound, the growth (MCF7 breast) was 92.1%, the growth (HCT-116 colon) was 95% and the growth (HCC-2998 colon) was 101%. For the same compound, the growth (KM12 colon) was 110%.
`CN(C)c1ccc2c(c1)/C(=N/O)c1ccccc1-2` was tested, and the growth (BT-549 breast) was 91.7%, the growth (MDA-MB-435 melanoma) was -8.86% (active) and the growth (SW-620 colon) was 50.3%. It also gave a growth (MCF7 breast) of 19.9%, a growth (HCT-116 colon) of 39.4% and a growth (HCC-2998 colon) of 101%. For the same compound, the growth (KM12 colon) was 35.2%.
For `Cn1cc(-c2csc(-c3cn(C)c4ncccc34)n2)c2cc(F)cnc21`, the growth (BT-549 breast) was 85.7%, the growth (MDA-MB-435 melanoma) was 8.5% (active) and the growth (SW-620 colon) was 61.7%. The growth (MCF7 breast) was 58%, the growth (HCT-116 colon) was 72.5% and the growth (HCC-2998 colon) was 77.3%. The growth (KM12 colon) was 60.7%.
`CC(C)[C@H]1CC[C@H]2[C@@H](CC[C@H]3[C@](C)(CN)CCC[C@]23C)C1` was tested, and the growth (BT-549 breast) was 99.4%, the growth (MDA-MB-435 melanoma) was 1.77% (active) and the growth (SW-620 colon) was -12.2% (active). The growth (MCF7 breast) was -55.8% (active), the growth (HCT-116 colon) was 5.32% (active) and the growth (HCC-2998 colon) was 29.3%. The growth (KM12 colon) was 36.7%.
`Cc1ccc(NC(=O)COC(=O)c2ccc(S(=O)(=O)N3CCCCCC3)cc2)cc1` showed a growth (BT-549 breast) of 141%, a growth (MDA-MB-435 melanoma) of 107% and a growth (SW-620 colon) of 107%. It also gave a growth (MCF7 breast) of 102%, a growth (HCT-116 colon) of 103% and a growth (HCC-2998 colon) of 91.5%. The growth (KM12 colon) was 97.7%.
For `CCOc1cc(-c2ccc[nH]2)[nH]c1/C=C1\N=C(C)C(C(=O)OC)=C1C`, the growth (BT-549 breast) was -43.3% (active), the growth (MDA-MB-435 melanoma) was -70.8% (active) and the growth (SW-620 colon) was -72.9% (active). The growth (MCF7 breast) was -91.3% (active), the growth (HCT-116 colon) was -60.2% (active) and the growth (HCC-2998 colon) was -87% (active). The growth (KM12 colon) was -85.3% (active).
In the case of `CN(CC(=O)Nc1nc2ccccc2[nH]1)S(=O)(=O)c1ccc(Cl)cc1`, the growth (BT-549 breast) was 99.2%, the growth (MDA-MB-435 melanoma) was 91.2% and the growth (SW-620 colon) was 67.5%. For the same compound, the growth (MCF7 breast) was 40.9%, the growth (HCT-116 colon) was 72.8% and the growth (HCC-2998 colon) was 91.3%. For the same compound, the growth (KM12 colon) was 105%.
`CCN(CC)c1ccc(CN(CC(=O)c2ccc(Cl)c(Cl)c2)Cc2ccccc2)cc1` showed a growth (BT-549 breast) of 109%, a growth (MDA-MB-435 melanoma) of 106% and a growth (SW-620 colon) of 96%. For the same compound, the growth (MCF7 breast) was 95.5%, the growth (HCT-116 colon) was 104% and the growth (HCC-2998 colon) was 107%. The growth (KM12 colon) was 109%.
In the case of `COc1ccc(-c2nnc(COc3ccc(NC(=O)Nc4cc(C(F)(F)F)cc(C(F)(F)F)c4)cc3F)o2)cc1`, the growth (BT-549 breast) was 15.5%, the growth (MDA-MB-435 melanoma) was 7.29% (active) and the growth (SW-620 colon) was 13.6%. The growth (MCF7 breast) was 1.51% (active), the growth (HCT-116 colon) was 2.49% (active) and the growth (HCC-2998 colon) was 11.5%. For the same compound, the growth (KM12 colon) was 0.401% (active).
`CCN(CC)CCNc1ccc(Cl)cc1Cl` was tested, and the growth (BT-549 breast) was 106%, the growth (MDA-MB-435 melanoma) was 111% and the growth (SW-620 colon) was 104%. For the same compound, the growth (MCF7 breast) was 107%, the growth (HCT-116 colon) was 96.8% and the growth (HCC-2998 colon) was 97.4%. The growth (KM12 colon) was 110%.
